This passage reports Potency and outcome results from PubChem BioAssay (Tox21).

Experiment [1] is described as follows: qHTS assay to identify small molecule antagonists of the sonic hedgehog signaling (Shh) pathway (AID 1259369; calls by dose curve; note: nearly all actives have a fitted effect of over 45% in size; note: potency is the fitted concentration of half-maximal effect). Summed up: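 3T3Gli1-Luc, conditioned-medium-stimulated, 24hr cpd, 37C/5% CO2; Gli1-driven firefly Luc luminescence after 30min RT with luciferase reagent. Cells plated 4hr before cpd.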
For experiment [2], the target named is Estrogen receptor beta (Homo sapiens) (UniProt Q92731). Kind of experiment: qHTS assay to identify small molecule agonists of the estrogen receptor beta (ER-beta) signaling pathway (AID 1259377; active = well fitted activation curve with a large enough effect in the signal ratio in the repeat runs, not every such curve was filed as active; the % refers to the signal ratio; note: potency is the fitted concentration of half-maximal effect). A digest of the protocol:
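HEK293T ER-beta-UAS-bla; 2% charcoal-stripped FBS; cells pre-incubated 6 hr, compound 16 hr, 37C/5% CO2; LiveBLAzer B/G FRET substrate 2 h RT; fluorescence intensity read.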
In general terms: qHTS replaces the single test concentration by a dilution series.

Experiment [3] can be described thus: qHTS assay to identify small molecule agonists of the androgen receptor (AR) signaling pathway in the presence of an antagonist - cell viability counter screen (AID 1259379). Note: nearly all actives have a fitted effect of over 25% in size. Note: potency is the fitted concentration of half-maximal effect. Summed up:
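Cells: MDA-kb2 (MMTV-luc, AR and GR elements), 3,000/well, 5 hr settle. Added: nilutamide 3.0uM final, then compounds (15 conc.). Incubation: 16 hr, 37C, no CO2. Read-out: CellTiter-Fluor, 1 hr, fluorescence.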

Experiment [4] can be described thus: qHTS assay to identify small molecule agonists of the estrogen receptor beta (ER-beta) signaling pathway - cell viability counter screen (AID 1259380). Note: nearly all actives have a fitted effect of over 30% in size. Note: potency is the fitted concentration of half-maximal effect. Summed up: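 HEK293T ER-beta-UAS-bla; 2% CS-FBS; 6 hr pre-plate, 16 hr cpd at 37C/5% CO2; LiveBLAzer read first, then CellTiter-Glo 30 min RT, luminescence.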
Experiment [5] deals with Androgen receptor (Homo sapiens) (UniProt P10275). The experiment is described as follows: qHTS assay to identify small molecule agonists of the androgen receptor (AR) signaling pathway in the presence of an antagonist (AID 1259381; calls by dose curve; note: nearly all actives have a fitted effect of over 15% in size; note: potency is the fitted concentration of half-maximal effect). Summed up: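 MDA-kb2 cells, 3,000/well, rested 5hr at 37C/0% CO2 → nilutamide 3.0uM final or buffer → compounds, 15 conc. → 16hr at 37C → ONE-Glo, 30min RT → luminescence.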

Experiment [6] in a line: qHTS assay to identify small molecule antagonists of the estrogen receptor beta (ER-beta) signaling pathway - cell viability counter screen (AID 1259382).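 Note: HEK293T cells carrying ER-beta-UAS-bla reporter stimulated with estradiol; series mostly up to about 92 µM; nearly all actives have a fitted effect of over 55% in size.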 A digest of the protocol: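 Cells: ER-beta-UAS-bla HEK293T, 2,000/well, 2% CS-FBS, 6 hr settle. Cpd + E2 (1nM final), 16 hr, 37C/5% CO2. Bla FRET substrate 2 hr RT, then CellTiter-Glo 30 min RT, luminescence.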
Experiment [7] is described as follows: qHTS assay to identify small molecule agonists or antagonists of the thyroid stimulating hormone receptor (TSHR) signaling pathway - wild type cell line counter screen (AID 1259384; calls by dose curve). A digest of the protocol: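 Wild-type HEK293 cells were plated 18 h at 37 C/5% CO2, pin-dosed with compound plus Ro20-1724 medium, held 30 min at room temperature, then given cAMP-d2 and anti-cAMP-cryptate; fluorescence was read after 1 h. Fifteen concentrations, triplicate.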

Experiment [8] concerns the target Thyrotropin receptor (Homo sapiens) (UniProt P16473). The experiment is described as follows: qHTS assay to identify small molecule antagonists of the thyroid stimulating hormone receptor (TSHR) signaling pathway (AID 1259385; calls by dose curve; note: nearly all actives have a fitted effect of over 20% in size). Summed up:
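TSHR-HEK293 cells were plated and held 18 h at 37C/5% CO2, then given compound plus Ro20-1724 and stimulated with TSH at 1.5 ng/mL final. After 30 min at room temperature, cAMP was detected with cAMP-d2/anti-cAMP-cryptate (1 h) by fluorescence.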

Experiment [9] deals with Progesterone receptor (Homo sapiens) (UniProt P06401). The experiment is described as follows: qHTS assay to identify small molecule agonists of the progesterone receptor (PR) signaling pathway (AID 1346784; calls by dose curve; note: nearly all actives have a fitted effect of over 30% in size). A digest of the protocol: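 Beta-lactamase reporter read-out: after 16 hr compound treatment at 37C and a further 2 hr at room temperature with LiveBLAzer B/G FRET substrate, fluorescence was measured in PR-UAS-bla HEK 293T cells grown in 2% charcoal-stripped serum.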

Experiment [10] shares this target. The experiment is described as follows: qHTS assay to identify small molecule antagonists of the progesterone receptor (PR) signaling pathway (AID 1346795; active = well fitted inhibition curve with a large enough effect in the signal ratio in the repeat runs, not every such curve was filed as active; the % refers to the signal ratio). A digest of the protocol:
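Read-out is fluorescence from the LiveBLAzer B/G FRET substrate, cleaved by a UAS-controlled beta-lactamase in PR-UAS-bla HEK293T cells after 16 hr exposure to compound plus 1 nM promegestone (final), followed by 2 hr at room temperature.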

Experiment [11] is described as follows: qHTS assay to identify small molecule antagonists of the progesterone receptor (PR) signaling pathway - cell viability counter screen (AID 1346798). Note: nearly all actives have a fitted effect of over 50% in size. Note: potency is the fitted concentration of half-maximal effect. A digest of the protocol:
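HEK293T PR-UAS-bla, 2% charcoal-stripped FBS; 4 hr pre-plate; cpd + R5020, 16 h 37C; LiveBLAzer read first; then CellTiter-Glo 30 min RT, luminescence.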

Experiment [12] can be described thus: qHTS assay to identify small molecule agonists of the progesterone receptor (PR) signaling pathway - cell viability counter screen (AID 1346799; calls by dose curve; note: nearly all actives have a fitted effect of over 45% in size). A digest of the protocol: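 Luminescence from CellTiter-Glo, added after the beta-lactamase FRET read in the same wells, gave cytotoxicity in PR-UAS-bla HEK293T cells treated with compounds for 16 hr at 37C.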
Experiment [13] is described as follows: qHTS assay to identify small molecule antagonists of the TGF-beta/Smad signaling pathway - cell viability counter screen (AID 1346824). Note: nearly all actives have a fitted effect of over 50% in size. Summed up: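 SBE-bla HEK 293T cells were plated overnight at 37 C, then given compounds in DMSO plus TGF-beta1 (added as 0.25 ng/mL solution) for 5 hr. After the bla read, CellTiter-Glo was added to the same wells and luminescence read after 30 min at room temperature.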

Experiment [14] can be described thus: qHTS assay to identify small molecule agonists of the TGF-beta/Smad signaling pathway - cell viability counter screen (AID 1346829). Note: top concentration of the series differs between compounds; nearly all actives have a fitted effect of over 45% in size. Summed up: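 HEK 293T SBE-bla line, 5 hr compound exposure at 37 C, multiplexed CellTiter-Glo viability read by luminescence.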
Experiment [15] in a line: qHTS assay to identify small molecule agonists of the TGF-beta/Smad signaling pathway (AID 1346859; active = well fitted activation curve with a large enough effect in the signal ratio in the repeat runs, not every such curve was filed as active; the % refers to the signal ratio; note: series mostly up to about 77 µM). Summed up:
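SBE-bla HEK 293T, 4,000 cells/well, plated o/n; cpd in DMSO, 5 hr, 37 C/5% CO2; B/G FRET substrate 2 hr RT; ex 405, em 460/530 nm.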

For experiment [16], the target named is Thyrotropin-releasing hormone receptor (Homo sapiens) (UniProt P34981). The experiment is described as follows: qHTS assay to identify small molecule antagonists of the thyrotropin-releasing hormone receptor (TRHR) signaling pathway (AID 1346877; active = well fitted inhibition curve with a large enough effect in the repeat runs, not every such curve was filed as active; note: series mostly up to about 51 µM). Summed up: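 Intracellular calcium fluorescence, read kinetically every second over 3 min, reports TRH-evoked signalling in HEK293 cells carrying TRHR. Test compounds were added 5 min ahead of a 1 nM TRH challenge.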

For experiment [17] the target is unchanged. The experiment is described as follows: qHTS assay to identify small molecule agonists of the thyrotropin-releasing hormone receptor (TRHR) signaling pathway (AID 1346891; calls by dose curve; note: series mostly up to about 58 µM). Summed up: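 Intracellular calcium rise, read as fluorescence every second for 3 min, served as the agonist signal in dye-loaded HEK293 cells expressing TRHR; each compound ran at 15 concentrations in triplicate.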

Experiment [18] can be described thus: qHTS assay to identify small molecule agonists of the estrogen receptor alpha (ER-alpha) signaling pathway in the presence of an antagonist - cell viability counter screen (AID 1259386).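 Note: series mostly up to about 92 µM; cells exposed to compounds for 22 h at 37 °C before the viability read; nearly all actives have a fitted effect of over 30% in size.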 A digest of the protocol: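 VM7Luc4E2, stripped-serum pre-culture 5 d; 24hr plating; +ICI-182,780 10.0nM final; cpds 15 conc, 22hr, 37C/5% CO2; CellTiter-Fluor added at 21hr, fluorescence 1hr later.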

Experiment [19] has as its target Estrogen receptor (Homo sapiens) (UniProt P03372). Kind of experiment: qHTS assay to identify small molecule agonists of the estrogen receptor alpha (ER-alpha) signaling pathway in the presence of an antagonist (AID 1259383; calls by dose curve; note: nearly all actives have a fitted effect of over 15% in size; note: potency is the fitted concentration of half-maximal effect; for activation: top concentration of the series differs between compounds). A digest of the protocol: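 VM7Luc4E2, endog. ER-alpha + 4×ERE-luc; charcoal-stripped FBS, phenol red-free, 5 d; 24hr plating; +10.0nM ICI-182,780 (final); cpds 15 conc, 22hr, 37C/5% CO2; ONE-Glo luminescence.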

Values joined by “and” are separate entries in the source; they are usually repeats but may differ in a detail not shown here. Equal entries are not always repeated. Inconclusive results are not listed. The source holds several records for some structures; these can differ, active in one and inactive in another. Active and inactive are the calls of the source. Unless noted, calls come from the whole dose curve; as a rule, active = well fitted curve in the direction sought with a large enough effect in the repeat runs; inconclusive = weak or mixed curves; inactive = no such curve, though single readings can be large; an effect the other way counts as inactive or inconclusive.

Androgen receptor (Homo sapiens), sequence (P10275 whole entry, looked up): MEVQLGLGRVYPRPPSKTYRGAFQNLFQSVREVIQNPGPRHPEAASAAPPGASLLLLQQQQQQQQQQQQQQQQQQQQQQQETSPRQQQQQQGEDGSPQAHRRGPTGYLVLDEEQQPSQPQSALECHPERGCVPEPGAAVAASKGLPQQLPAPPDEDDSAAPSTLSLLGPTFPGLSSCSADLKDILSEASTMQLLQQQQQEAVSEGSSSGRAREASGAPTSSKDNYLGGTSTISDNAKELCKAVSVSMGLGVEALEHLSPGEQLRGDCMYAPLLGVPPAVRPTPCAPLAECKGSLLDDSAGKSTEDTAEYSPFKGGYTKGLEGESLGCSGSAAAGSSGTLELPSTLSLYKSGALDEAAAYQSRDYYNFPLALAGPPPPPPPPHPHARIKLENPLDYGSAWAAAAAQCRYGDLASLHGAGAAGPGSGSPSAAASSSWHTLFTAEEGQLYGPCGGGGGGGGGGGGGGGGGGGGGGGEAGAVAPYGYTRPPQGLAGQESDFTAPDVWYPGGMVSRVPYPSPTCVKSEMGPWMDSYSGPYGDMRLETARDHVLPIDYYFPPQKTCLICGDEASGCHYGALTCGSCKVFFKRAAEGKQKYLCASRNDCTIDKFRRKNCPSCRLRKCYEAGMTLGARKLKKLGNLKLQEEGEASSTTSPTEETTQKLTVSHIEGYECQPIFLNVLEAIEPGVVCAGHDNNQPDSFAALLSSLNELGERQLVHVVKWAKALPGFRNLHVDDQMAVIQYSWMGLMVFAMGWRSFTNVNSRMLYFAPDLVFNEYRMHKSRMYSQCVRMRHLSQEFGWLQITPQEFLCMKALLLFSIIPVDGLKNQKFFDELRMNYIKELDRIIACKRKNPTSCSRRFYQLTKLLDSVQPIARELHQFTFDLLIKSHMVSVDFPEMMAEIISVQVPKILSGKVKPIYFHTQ
Estrogen receptor beta (Homo sapiens), sequence (Q92731 whole entry, looked up): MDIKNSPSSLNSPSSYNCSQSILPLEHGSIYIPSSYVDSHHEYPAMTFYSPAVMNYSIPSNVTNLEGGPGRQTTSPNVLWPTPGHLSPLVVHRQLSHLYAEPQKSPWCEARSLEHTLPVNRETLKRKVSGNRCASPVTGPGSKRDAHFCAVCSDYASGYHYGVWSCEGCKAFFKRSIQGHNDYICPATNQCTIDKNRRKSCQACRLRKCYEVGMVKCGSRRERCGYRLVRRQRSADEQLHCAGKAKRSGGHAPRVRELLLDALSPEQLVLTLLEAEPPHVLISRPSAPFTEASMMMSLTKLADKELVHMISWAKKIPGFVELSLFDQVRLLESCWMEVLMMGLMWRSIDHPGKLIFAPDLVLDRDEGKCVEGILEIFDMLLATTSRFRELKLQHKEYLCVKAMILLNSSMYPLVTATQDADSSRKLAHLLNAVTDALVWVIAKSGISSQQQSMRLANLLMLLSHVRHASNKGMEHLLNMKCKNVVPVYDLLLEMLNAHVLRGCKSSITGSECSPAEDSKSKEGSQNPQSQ
Thyrotropin receptor (Homo sapiens), sequence (P16473 whole entry, looked up): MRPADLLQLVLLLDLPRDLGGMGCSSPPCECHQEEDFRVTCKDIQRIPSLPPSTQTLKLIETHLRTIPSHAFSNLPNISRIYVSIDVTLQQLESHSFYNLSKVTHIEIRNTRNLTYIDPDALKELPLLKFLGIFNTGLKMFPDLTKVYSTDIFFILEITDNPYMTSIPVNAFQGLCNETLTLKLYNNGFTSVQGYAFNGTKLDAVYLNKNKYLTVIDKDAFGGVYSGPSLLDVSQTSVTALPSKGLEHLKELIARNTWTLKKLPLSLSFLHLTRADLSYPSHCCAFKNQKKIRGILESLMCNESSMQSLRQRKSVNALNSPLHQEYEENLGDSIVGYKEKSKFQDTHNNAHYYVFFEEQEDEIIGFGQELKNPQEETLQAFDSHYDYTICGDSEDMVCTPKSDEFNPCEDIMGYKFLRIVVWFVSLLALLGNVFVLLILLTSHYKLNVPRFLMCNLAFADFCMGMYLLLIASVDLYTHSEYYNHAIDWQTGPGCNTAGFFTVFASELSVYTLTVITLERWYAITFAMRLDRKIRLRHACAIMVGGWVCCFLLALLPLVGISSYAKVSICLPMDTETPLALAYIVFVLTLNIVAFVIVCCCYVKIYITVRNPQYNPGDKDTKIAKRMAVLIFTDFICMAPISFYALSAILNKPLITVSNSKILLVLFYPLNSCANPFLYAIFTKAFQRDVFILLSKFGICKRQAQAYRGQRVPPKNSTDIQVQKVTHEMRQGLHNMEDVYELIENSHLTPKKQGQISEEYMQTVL
Progesterone receptor (Homo sapiens), sequence (P06401 whole entry, looked up): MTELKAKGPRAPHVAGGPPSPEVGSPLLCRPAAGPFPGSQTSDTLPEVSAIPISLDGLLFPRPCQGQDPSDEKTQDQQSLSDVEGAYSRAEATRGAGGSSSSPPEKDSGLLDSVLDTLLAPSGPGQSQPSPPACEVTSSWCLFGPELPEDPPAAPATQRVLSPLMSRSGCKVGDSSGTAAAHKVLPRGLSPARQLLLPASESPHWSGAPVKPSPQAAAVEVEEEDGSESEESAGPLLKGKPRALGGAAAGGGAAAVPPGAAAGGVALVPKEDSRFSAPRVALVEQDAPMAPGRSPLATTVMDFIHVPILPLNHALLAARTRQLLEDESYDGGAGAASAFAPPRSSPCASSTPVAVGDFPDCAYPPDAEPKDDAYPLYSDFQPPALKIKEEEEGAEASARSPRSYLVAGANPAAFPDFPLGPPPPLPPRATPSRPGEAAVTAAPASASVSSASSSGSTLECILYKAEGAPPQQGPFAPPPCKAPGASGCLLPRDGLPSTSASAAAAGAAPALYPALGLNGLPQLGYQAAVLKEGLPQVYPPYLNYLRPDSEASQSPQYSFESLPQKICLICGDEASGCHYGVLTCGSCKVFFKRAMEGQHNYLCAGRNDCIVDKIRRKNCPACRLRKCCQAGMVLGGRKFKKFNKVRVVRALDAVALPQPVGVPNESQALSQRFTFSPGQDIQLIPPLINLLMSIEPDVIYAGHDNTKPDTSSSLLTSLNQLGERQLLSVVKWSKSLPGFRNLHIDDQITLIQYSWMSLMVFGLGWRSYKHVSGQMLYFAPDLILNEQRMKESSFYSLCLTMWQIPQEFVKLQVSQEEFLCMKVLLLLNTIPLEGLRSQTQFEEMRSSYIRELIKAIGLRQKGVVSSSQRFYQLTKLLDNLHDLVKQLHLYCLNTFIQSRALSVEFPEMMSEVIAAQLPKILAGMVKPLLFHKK
Estrogen receptor (Homo sapiens), sequence (P03372 whole entry, looked up): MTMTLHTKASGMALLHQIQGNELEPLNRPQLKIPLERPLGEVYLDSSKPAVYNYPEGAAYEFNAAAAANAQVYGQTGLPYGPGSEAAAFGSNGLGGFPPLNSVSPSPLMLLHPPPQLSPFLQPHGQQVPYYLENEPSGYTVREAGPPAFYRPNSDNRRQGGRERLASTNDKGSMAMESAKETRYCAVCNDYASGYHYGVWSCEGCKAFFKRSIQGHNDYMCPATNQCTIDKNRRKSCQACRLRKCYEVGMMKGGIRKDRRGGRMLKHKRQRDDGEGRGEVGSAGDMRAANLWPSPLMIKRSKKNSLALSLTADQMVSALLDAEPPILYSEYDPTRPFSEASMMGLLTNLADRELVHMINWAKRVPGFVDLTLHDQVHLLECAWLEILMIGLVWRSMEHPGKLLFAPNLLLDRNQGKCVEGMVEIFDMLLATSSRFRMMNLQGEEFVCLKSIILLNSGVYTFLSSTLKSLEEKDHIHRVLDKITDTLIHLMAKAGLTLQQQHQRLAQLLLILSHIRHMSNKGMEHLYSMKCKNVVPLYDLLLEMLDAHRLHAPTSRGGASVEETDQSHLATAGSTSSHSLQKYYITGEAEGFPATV
Thyrotropin-releasing hormone receptor (Homo sapiens), sequence (P34981 whole entry, looked up): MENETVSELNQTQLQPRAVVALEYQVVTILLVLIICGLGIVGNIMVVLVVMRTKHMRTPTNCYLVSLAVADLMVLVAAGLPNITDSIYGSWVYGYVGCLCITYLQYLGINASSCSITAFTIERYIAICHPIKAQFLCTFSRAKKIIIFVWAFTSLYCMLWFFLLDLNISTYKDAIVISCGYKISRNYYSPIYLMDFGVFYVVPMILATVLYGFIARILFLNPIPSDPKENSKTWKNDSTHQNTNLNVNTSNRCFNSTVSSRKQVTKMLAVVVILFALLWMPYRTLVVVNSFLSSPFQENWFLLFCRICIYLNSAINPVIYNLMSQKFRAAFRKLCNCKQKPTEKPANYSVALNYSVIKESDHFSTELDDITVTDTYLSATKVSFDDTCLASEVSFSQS

In the case of `COc1ccc2c(c1OC)C(=O)O[C@H]2[C@@H]1c2cc3c(cc2CCN1C)OCO3`, the Potency entry in [1], in experiment [2], in experiment [3], in experiment [4], in experiment [5] and in experiment [6] was “inactive” throughout. For the same compound, the Potency result in experiment [8], in experiment [9], in experiment [10], in experiment [11], in [12] and in experiment [13] was “inactive” in each case. In addition, the Potency result in experiment [14] and in experiment [16] was “inactive” in each case. Moreover, the call in [7], in experiment [15] and in experiment [17] was inactive.

Regarding `Cc1ccccc1`, the Potency result in experiment [1], in experiment [2], in [3], in experiment [4], in experiment [6] and in experiment [8] was “inactive” each time. Moreover, the Potency result in experiment [18], in experiment [10], in experiment [11], in experiment [12], in experiment [13] and in experiment [14] was “inactive” each time. Moreover, the Potency result in [16] is “inactive”. The result in experiment [7] and in [17] was inactive.

With `Cc1ccc(N)c(C)c1`, the Potency result in [1], in [2], in experiment [3], in experiment [4], in experiment [6] and in experiment [10] was “inactive” each time. The Potency entry in experiment [11], in experiment [12], in experiment [13], in [14] and in [16] was “inactive” in each case. Besides, the call in [17] was inactive.

Take `CC(C)(C)c1ccc(CCOc2ncnc3ccccc23)cc1`: the Potency result in experiment [1], in [2], in experiment [3], in [4], in [6] and in experiment [19] was “inactive” in each case. Moreover, the Potency entry in experiment [8], in experiment [18], in experiment [9], in experiment [10], in experiment [11] and in experiment [12] was “inactive” in each case. The Potency result in experiment [13], in experiment [14] and in experiment [16] was “inactive” throughout. For the same compound, the compound was called inactive in [7], in experiment [15] and in experiment [17].

`CCCN(CCOc1c(Cl)cc(Cl)cc1Cl)C(=O)n1ccnc1`: the Potency is 6.24 µM (active) in experiment [1] and 78600 nM (active) in [11]. In addition, the Potency result in [2], in experiment [3], in experiment [4], in experiment [6], in experiment [8] and in [18] was “inactive” in each case. Also, the Potency result in experiment [13] and in experiment [14] was “inactive” throughout. The call in experiment [15] was inactive.

Consider `Cc1nnc(-c2ccccc2)c(=O)n1N`, for which the Potency entry in experiment [1], in experiment [2], in [3], in experiment [4], in [6] and in [19] was “inactive” in each case. Besides, the Potency entry in experiment [8], in experiment [18], in experiment [9], in experiment [12], in [13] and in [14] was “inactive” each time. For the same compound, the Potency entry in experiment [16] was “inactive”. Besides, the result in experiment [17] was inactive.

For `O=C(NCNC(=O)NC1C(=O)NC(=O)N1CO)NC1C(=O)NC(=O)N1CO` (centres undefined), the Potency entry in experiment [1], in [2], in [3], in experiment [4], in [5] and in experiment [6] was “inactive” each time. In addition, the Potency result in [8], in experiment [18], in [9], in [10], in experiment [13] and in [14] was “inactive” throughout. The Potency result in [16] was “inactive”. Further, the compound was classed as inactive in [7] and in experiment [17].

In the case of `CCCCNC(=O)OCC#CI`, the Potency in [1] is 2.16 µM (active) and 7.7 µM (active); in [3], 60.8 µM (active) and 68.6 µM (active); in experiment [4], 60.8 µM (active) and inactive. The Potency entry in experiment [2], in [6], in [19], in [8], in experiment [18] and in experiment [9] was “inactive” in each case. In addition, the Potency entry in [10], in experiment [11], in experiment [12], in experiment [13], in experiment [14] and in experiment [16] was “inactive” in each case. The compound was called inactive in experiment [15] and in experiment [17].

Take `CCC(=O)O[C@@H]1C=C2CCC3C(CCC4(C)C3CC[C@@H]4OC(=O)CC)C2CC1` (some centres undefined): the Potency entry in experiment [1], in experiment [3], in [6], in experiment [18], in [10] and in experiment [11] was “inactive” throughout. Also, the Potency result in experiment [13], in experiment [14] and in experiment [16] was “inactive” each time. The Potency in experiment [2] is 298 nM (active); in experiment [5], 188 nM (active); in [19] it was 531 nM (active). The result in experiment [7], in experiment [15] and in experiment [17] was inactive.
